This note sets out measurements from PubChem BioAssay.

Values without a mark were called inactive. For some assays here: Measured potencies and affinities stand elsewhere. Active and inactive are the calls of the source. Unless noted, no rule for the calls is given here.

Test [1] is described as follows: antimalarial activity against Dd2 strain (AID 2302;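 active = growth inhibition above 50% at the single 2 µM test dose, taken to imply half-maximal potency below 2 µM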;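 also: 0% = DMSO untreated growth and 100% = chloroquine plus artemisinin killed control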). To be noted: P. falciparum Dd2 in RBCs, LDH growth readout, 72 h; at 2 µM; active compounds read high.
Test [2] in a line: human hepatoma cell viability loss – ATP luminescence, cytotoxicity control for P. falciparum antimalarial project, primary screen (AID 2303;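 active = inhibition above 50%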;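 also: 0% = DMSO wells and 100% = digitonin-killed cells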). To be noted: HepG2 viability, 24-48 h, at 10 µM, active compounds read high.
For test [3], the target named is L-lactate dehydrogenase (Plasmodium falciparum (isolate CDC / Honduras)) (UniProt Q27743). In words: PfLDH activity inhibition – cell lysate, 3D7 strain, counter-screen for P. falciparum growth inhibition project (AID 2304).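 Also: 0% = vehicle and 100% = reference inhibitor.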 To be noted: P. falciparum 3D7 crude extract, LDH APAD/NBT absorbance; at 2 µM; active compounds read high. (In general: The purpose of a counterscreen is to sort out artefacts and off-target activity.)

A short description of test [4]: inhibition of 3D7 malaria parasite growth – strain 3D7 (AID 2306).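 Also: 0% = DMSO wells and 100% = chloroquine plus artemisinin control wells.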 To be noted: P. falciparum 3D7 erythrocytic growth, LDH absorbance, 72 h; at 2 µM; active compounds read high.
In test [5] the target is Calcium-dependent protein kinase 1 (Plasmodium falciparum (isolate 3D7)) (UniProt P62344). In words: PfCDPK1 kinase inhibitors, biochemical, TCAMS library (AID 1159585; cut-off not given, nearly all actives have IC50 up to about 0.98 µM;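 also: inhibitors leave more ATP so luminescence rises with inhibition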). To be noted: recombinant PfCDPK1, Kinase-Glo ATP depletion luminescence. (In general: Kinase-Glo measures the ATP left after a reaction by luminescence.)
The target in test [6] is Plasmodium falciparum protein kinase 6 (PK6, PF3D7_1337100) (UniProt Q8IDW1). The test is described as follows: PfPK6 kinase inhibitors, biochemical, TCAMS library (AID 1159586). To be noted: recombinant PfPK6, Kinase-Glo ATP depletion luminescence.
Test [7] addresses Protein kinase 7 (PK7), Plasmodium falciparum 3D7 (PF3D7_0213400) (UniProt Q7YTF7). In words: inhibition of Plasmodium PK7 catalytic activity – biochemical, TCAMS antimalarial set, Kinase-Glo luminescence (AID 1159587). To be noted: recombinant PfPK7, Kinase-Glo ATP depletion luminescence.
Test [8] deals with Calcium-dependent protein kinase 4 (Plasmodium falciparum (isolate 3D7)) (UniProt Q8IBS5). The test is described as follows: PfCDPK4 kinase inhibitors, biochemical, TCAMS library (AID 1159588; cut-off not given, nearly all actives have IC50 up to about 0.91 µM). To be noted: recombinant PfCDPK4, Kinase-Glo ATP depletion luminescence.
Sequence of Calcium-dependent protein kinase 4 (Plasmodium falciparum (isolate 3D7)) (Q8IBS5 whole entry, looked up): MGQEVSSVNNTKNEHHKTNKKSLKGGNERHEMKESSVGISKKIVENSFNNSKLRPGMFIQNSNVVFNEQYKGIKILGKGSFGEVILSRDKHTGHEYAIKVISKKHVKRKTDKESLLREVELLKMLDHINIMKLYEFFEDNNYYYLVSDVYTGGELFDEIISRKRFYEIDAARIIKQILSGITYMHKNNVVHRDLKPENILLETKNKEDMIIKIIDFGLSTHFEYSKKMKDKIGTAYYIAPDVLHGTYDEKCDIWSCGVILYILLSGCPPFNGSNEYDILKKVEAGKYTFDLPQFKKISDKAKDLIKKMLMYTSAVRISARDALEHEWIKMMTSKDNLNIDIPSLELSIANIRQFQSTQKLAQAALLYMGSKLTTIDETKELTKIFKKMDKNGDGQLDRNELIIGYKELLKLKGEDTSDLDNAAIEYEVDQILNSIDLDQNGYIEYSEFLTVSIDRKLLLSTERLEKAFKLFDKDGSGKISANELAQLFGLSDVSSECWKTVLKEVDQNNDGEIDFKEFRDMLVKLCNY

Sequence of Protein kinase 7 (PK7), Plasmodium falciparum 3D7 (PF3D7_0213400) (Q7YTF7 1-343): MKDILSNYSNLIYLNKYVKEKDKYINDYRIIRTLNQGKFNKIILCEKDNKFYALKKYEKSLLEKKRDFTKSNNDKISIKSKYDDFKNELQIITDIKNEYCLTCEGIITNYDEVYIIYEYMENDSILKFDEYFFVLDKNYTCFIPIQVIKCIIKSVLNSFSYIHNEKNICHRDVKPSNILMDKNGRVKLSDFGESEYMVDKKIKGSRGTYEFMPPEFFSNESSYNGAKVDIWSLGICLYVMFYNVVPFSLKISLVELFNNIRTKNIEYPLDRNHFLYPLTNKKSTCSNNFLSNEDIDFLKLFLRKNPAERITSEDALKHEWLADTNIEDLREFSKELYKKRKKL
Sequence of Plasmodium falciparum protein kinase 6 (PK6, PF3D7_1337100) (Q8IDW1 1-305): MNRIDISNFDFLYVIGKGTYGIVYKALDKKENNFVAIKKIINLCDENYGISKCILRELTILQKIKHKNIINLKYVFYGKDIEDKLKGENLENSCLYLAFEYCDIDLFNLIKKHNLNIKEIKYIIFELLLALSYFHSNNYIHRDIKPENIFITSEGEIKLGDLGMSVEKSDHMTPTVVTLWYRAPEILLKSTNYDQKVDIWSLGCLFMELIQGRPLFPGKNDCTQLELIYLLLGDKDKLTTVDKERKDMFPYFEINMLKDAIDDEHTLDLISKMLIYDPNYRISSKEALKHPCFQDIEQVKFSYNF
Sequence of Calcium-dependent protein kinase 1 (Plasmodium falciparum (isolate 3D7)) (P62344 whole entry, looked up): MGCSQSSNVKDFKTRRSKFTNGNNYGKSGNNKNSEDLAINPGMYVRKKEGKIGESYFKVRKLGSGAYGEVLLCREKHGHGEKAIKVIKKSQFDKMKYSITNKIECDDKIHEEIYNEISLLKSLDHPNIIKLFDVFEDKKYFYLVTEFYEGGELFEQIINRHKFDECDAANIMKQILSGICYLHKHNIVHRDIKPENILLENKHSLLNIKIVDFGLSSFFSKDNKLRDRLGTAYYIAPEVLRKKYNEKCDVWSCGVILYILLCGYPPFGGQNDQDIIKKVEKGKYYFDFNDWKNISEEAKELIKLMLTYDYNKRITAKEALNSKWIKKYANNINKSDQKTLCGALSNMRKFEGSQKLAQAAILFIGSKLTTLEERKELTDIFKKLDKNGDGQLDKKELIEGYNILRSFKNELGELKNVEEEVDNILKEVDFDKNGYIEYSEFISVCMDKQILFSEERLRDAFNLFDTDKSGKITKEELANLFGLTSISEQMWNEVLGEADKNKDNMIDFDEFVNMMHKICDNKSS
Sequence of L-lactate dehydrogenase (Plasmodium falciparum (isolate CDC / Honduras)) (Q27743 whole entry, looked up): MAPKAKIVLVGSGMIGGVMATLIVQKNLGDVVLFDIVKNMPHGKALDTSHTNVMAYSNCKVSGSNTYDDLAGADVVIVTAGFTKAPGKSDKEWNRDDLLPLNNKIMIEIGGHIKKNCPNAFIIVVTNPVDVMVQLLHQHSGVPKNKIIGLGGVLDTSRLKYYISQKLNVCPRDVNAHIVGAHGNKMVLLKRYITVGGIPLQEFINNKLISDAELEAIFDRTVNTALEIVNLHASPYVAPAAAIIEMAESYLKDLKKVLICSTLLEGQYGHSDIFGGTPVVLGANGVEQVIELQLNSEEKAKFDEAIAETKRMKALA

With `FC(F)(F)COc1c(CNCCCCCCNCc2ccc3ccccc3c2OCC(F)(F)F)ccc2ccccc12`, the growth inhibition is 79% (active) in test [1] and 101% (active) in test [4]. The inhibition (as a rule, the drop in the measured response relative to a control, in per cent) is 100% (active) in test [2] and 6% in test [3]. In addition, the outcome in test [5], in test [6], in test [7] and in test [8] was inactive.
Regarding `Cc1cc2nc(-c3ccc(C(=O)NC4CCN(Cc5ccccc5)CC4)cc3)[nH]c2cc1C`, the growth inhibition in test [1] is 99% (active); in test [4], 93% (active). Moreover, the inhibition in test [2] is -6%; in test [3] it was -5%. Also, the outcome in test [5], in test [6], in test [7] and in test [8] was inactive.
`COc1cc(Cc2cnc(N)nc2N)c2c(c1OC)OC(C)(C)C=C2`: the results for the growth inhibition in test [1] and in test [4] were 2% and 93% (active), respectively. Also, the figures for the inhibition in test [2] and in test [3] were 7% and -3%, respectively. The outcome in test [5], in test [6], in test [7] and in test [8] was inactive.
For `CCNc1cc(C(=O)N[C@@H](Cc2ccccc2)[C@H](O)CNC2CCC(C)(C)CC2)cc(N2CCCCS2(=O)=O)c1`, the figures for the growth inhibition in test [1] and in test [4] were 71% (active) and 98% (active), respectively. For the same compound, the inhibition in test [2] is 1%; in test [3], 3%. Further, the result in test [5], in test [6], in test [7] and in test [8] was inactive.
As to `CN1CCN(CCc2ccc(N=Cc3c(=O)[nH]c4ccc5[nH]cccc5c34)cc2)CC1`, the growth inhibition in test [1] is 98% (active); in test [4], 102% (active). Besides, the inhibition in test [2] is 51% (active); in test [3], 6%. In addition, the result in test [5], in test [6], in test [7] and in test [8] was inactive.
For the compound `NCc1ccc(-c2ccccc2CNC2CCN(Cc3ccccc3)CC2)cc1`, the growth inhibition in test [1] was 3%; in test [4], 94% (active). For the same compound, the inhibition in test [2] is 20%; in test [3], -2%. In addition, the outcome in test [5], in test [6], in test [7] and in test [8] was inactive.
Take `O=C(N[C@@H](CC1CCCCC1)C(=O)NCc1cccc2ccccc12)c1ccc(O)c(-c2ccc(Cl)c(Cl)c2)c1`: the growth inhibition in test [1] was 99% (active); in test [4], 97% (active). The inhibition is -9% in test [2] and 2% in test [3]. Moreover, the result in test [5], in test [6], in test [7] and in test [8] was inactive.
As to `COc1ccc(N2CCN(c3nc(N)c4cc(OC)c(OC)cc4n3)CC2C)cc1` (configuration not stated), the growth inhibition in test [1] was 0%; in test [4], 95% (active). In addition, the inhibition was 8% in test [2] and 0% in test [3]. Also, the outcome in test [5], in test [6], in test [7] and in test [8] was inactive.
For `CN(C)Cc1c(O)ccc2[nH]c(-c3ccc(OC(F)(F)F)cc3)nc12`, the growth inhibition in test [1] was 97% (active); in test [4], 101% (active). In addition, the inhibition in test [2] is 24%; in test [3] it was -3%. Besides, the result in test [5], in test [6], in test [7] and in test [8] was inactive.
For `O=C1Nc2cccc3c2C1(CCCCN1CCC(c2c(-c4ccc(F)cc4)[nH]c4ccccc24)CC1)CCC3` (configuration not stated), the growth inhibition in test [1] is 28%; in test [4], 91% (active). The values for the inhibition in test [2] and in test [3] were 25% and -4%, respectively. The outcome in test [5], in test [6], in test [7] and in test [8] was inactive.
Turning to `CC1(C)N=C(N)N=C(N)N1OCc1ccc2ccccc2c1CON1C(N)=NC(N)=NC1(C)C`, the growth inhibition in test [1] is 12%; in test [4], 96% (active). In addition, the inhibition in test [2] was 8%; in test [3], 1%. Also, the result in test [5], in test [6], in test [7] and in test [8] was inactive.
Turning to `CCc1cc(C(=O)c2cccc(C)c2)c(NC(=O)CN2CCN(C(=O)c3ccco3)CC2)s1`, the growth inhibition in test [1] is 85% (active); in test [4], 91% (active). Moreover, the inhibition in test [2] was -13%; in test [3], -5%. Besides, the result in test [5], in test [6], in test [7] and in test [8] was inactive.
`O=[N+]([O-])c1ccc(Oc2ccccc2CNCC2CCN(CC3CCCCC3)CC2)cc1`: the growth inhibition in test [1] was 28%; in test [4], 89% (active). Moreover, the inhibition in test [2] was 40%; in test [3] it was -2%. Moreover, the outcome in test [5], in test [6], in test [7] and in test [8] was inactive.
With `CN(C)c1ccc(-c2nc3ccc(N)cc3[nH]2)cc1`, the growth inhibition in test [1] was 97% (active); in test [4] it was 102% (active). Also, the inhibition in test [2] is 1%; in test [3], -1%. Further, the outcome in test [5], in test [6], in test [7] and in test [8] was inactive.
Take `O=C(Nc1ccc(-c2cccc(CN3CCC(O)CC3)c2)cc1)c1cccc(Cl)c1`: the growth inhibition in test [1] was 14%; in test [4], 94% (active). The values for the inhibition in test [2] and in test [3] were 50% (active) and 3%, respectively. The result in test [5], in test [6], in test [7] and in test [8] was inactive.
With `COc1ccc(NC(=O)CCNc2cc(C)nc(NCCc3ccc(F)cc3)n2)cc1`, the growth inhibition in test [1] was 3%; in test [4], 98% (active). Also, the inhibition in test [2] is 27%; in test [3], 1%. Further, the result in test [5], in test [6], in test [7] and in test [8] was inactive.
As for `CCCc1cc(Cc2cnc(N)nc2N)cc2c1OC(C)C2C` (configuration not stated), the growth inhibition was 0% in test [1] and 98% (active) in test [4]. Further, the inhibition was 32% in test [2] and -3% in test [3]. Besides, the result in test [5], in test [6], in test [7] and in test [8] was inactive.
With `CCOc1cc(Cc2cnc(N)nc2N)cc(OCC)c1O`, the growth inhibition in test [1] is -1%; in test [4], 89% (active). The inhibition was 6% in test [2] and 3% in test [3]. The result in test [5], in test [6], in test [7] and in test [8] was inactive.
As to `Clc1cc2c(Nc3ccc(Oc4ccccc4)cc3)ccnc2cc1-c1ccc(CNCCN2CCOCC2)o1`, the growth inhibition was 89% (active) in test [1] and 100% (active) in test [4]. For the same compound, the values for the inhibition in test [2] and in test [3] were -2% and -4%, respectively. Also, the outcome in test [5], in test [6], in test [7] and in test [8] was inactive.
